Compound activity deposited in PubChem by National Center for Advancing Translational Sciences (NCATS).
Tau fibril ThT – qHTS for Inhibitors of Tau Fibril Formation, Thioflavin T Binding; Microtubule-associated protein tau (Homo sapiens), P10636; recombinant tau K18 P301L, heparin-induced fibrillization, ThT fluorescence; Potency, µM (titrated, usually from 57.4 µM), for the others: at the highest dose activity, negative = inhibition, actives largely listed as inhibitors; 270,000 compounds, 2.1% hits; note: nearly all actives have a fitted effect of over 55% in size
Target sequence (P10636 561-689 P618L limits assumed): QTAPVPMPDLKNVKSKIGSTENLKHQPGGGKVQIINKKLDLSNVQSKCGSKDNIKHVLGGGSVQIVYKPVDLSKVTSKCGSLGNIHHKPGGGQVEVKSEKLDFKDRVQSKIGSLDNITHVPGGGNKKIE
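Fibril formation assay: tau K18 P301L at 15 uM with trace Alexa 594 label, heparin inducer 20 uM, pH 7 sodium acetate buffer, 37 C for 6 hr; endpoint ThT signal.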
Tau fluor cs – Counterscreen qHTS for Inhibitors of Tau Fibril Formation, Fluorescence Polarization. tau K18 P301L Alexa594 fluorescence, heparin fibrillization. 280,000 compounds, 0.93% hits. Potency, µM (titrated, usually from 57.7 µM), without a hit: at the top dose activity change, negative = decrease; note: nearly all actives have a fitted effect of over 55% in size
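Human tau K18 P301L (15 uM unlabeled, 0.24 uM Alexa 594-labeled) in 100 mM sodium acetate pH 7 with 20 uM heparin, 6 hr at 37 C. ThT 30 uM added, 1 hr ambient; Alexa 594 FP and total fluorescence read at 555/632 nm.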
HPGD block – qHTS Assay for Inhibitors of HPGD (15-Hydroxyprostaglandin Dehydrogenase) | purified HPGD, NADH fluorescence kinetic, PGE2 substrate | AID 894, 2007 | 150,000 compounds, 4.3% hits | 15-hydroxyprostaglandin dehydrogenase [NAD(+)] (Homo sapiens), P15428 | Potency, µM, for the others: top-dose activity change, negative = inhibition, actives largely listed as inhibitors; active = well fitted inhibition curve with a large enough effect, not every such curve was filed as active; inconclusive = small, poorly fitted or top-dose-only effect, or another doubt; inactive = no such curve, though single readings can be large or run the other way
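20 nM HPGD preincubated 15 min at room temperature with compound in 50 mM Tris-HCl pH 8, 0.01% Tween 20. Started with 1 mM NAD+ and 30 uM prostaglandin E2; NADH fluorescence (360/450 nm) read 5 times over 30-s intervals, last minus first.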
Tau FP inhib – qHTS for Inhibitors of Tau Fibril Formation, Fluorescence Polarization; Microtubule-associated protein tau (Homo sapiens), P10636; K18 P301L tau heparin fibrillization, Alexa594 FP, 6 h; 280,000 compounds, 0.39% hits; Potency, µM (top dose mostly 57.7 µM), inactives show at the highest dose activity, negative = inhibition, most hits filed as inhibitors; AID 1468, 2008; note: nearly all actives have a fitted effect of over 55% in size
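Quantitative HTS format: compounds meet 15 uM recombinant K18 P301L tau and Alexa 594-tau tracer in 100 mM sodium acetate pH 7; 20 uM heparin triggers fibrillization at 37 C over 6 hr; FP gives the signal.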
ALDH1A1 block – qHTS Assay for Inhibitors of Aldehyde Dehydrogenase 1 (ALDH1A1); Aldehyde dehydrogenase 1A1 (Homo sapiens), P00352; Purified ALDH1A1, NADH fluorescence, propionaldehyde substrate; Potency, µM (highest dose often 75.3 µM), inactives show top-dose activity, negative = inhibition, usual class: inhibitors; 220,000 compounds, 7.3% hits; active = well fitted inhibition curve with a large enough effect, not every such curve was filed as active; inconclusive = small, poorly fitted or top-dose-only effect, or another doubt; inactive = no such curve, though single readings can be large or run the other way;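 note: plate controls were no enzyme wells and a reference inhibitor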
JMJD2E inh – qHTS Assay for Inhibitors of Human Jumonji Domain Containing 2E (JMJD2E) | Lysine-specific demethylase 4E (Homo sapiens), B2RXH2 | JMJD2E catalytic domain, FDH-coupled NADH fluorescence (FDH is formaldehyde dehydrogenase) | Potency, µM (series often up to 57.1 µM), without a hit: at the highest dose activity change, negative = inhibition, actives largely listed as inhibitors | 230,000 compounds, 1.6% hits | AID 2147, 2009; active = well fitted inhibition curve with a large enough effect, not every such curve was filed as active; inconclusive = small, poorly fitted or top-dose-only effect, or another doubt; inactive = no such curve, though single readings can be large or run the other way;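 note: 0% = wells with enzyme and -100% = buffer wells without enzyme; nearly all actives have a fitted effect of over 50% in size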
Target sequence (B2RXH2 1-337 limits assumed): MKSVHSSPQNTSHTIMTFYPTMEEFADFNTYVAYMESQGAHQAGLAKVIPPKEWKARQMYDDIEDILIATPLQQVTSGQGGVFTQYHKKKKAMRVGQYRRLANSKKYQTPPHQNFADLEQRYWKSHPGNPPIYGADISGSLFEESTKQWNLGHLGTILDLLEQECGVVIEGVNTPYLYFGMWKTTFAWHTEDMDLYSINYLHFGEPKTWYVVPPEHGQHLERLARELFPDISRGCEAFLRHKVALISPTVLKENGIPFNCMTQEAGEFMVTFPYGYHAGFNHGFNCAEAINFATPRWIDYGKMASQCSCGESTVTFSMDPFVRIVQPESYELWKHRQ
* hit, by the source's call; ? = inconclusive; nt = no result shown; [ ] = another dose, or the depositor's remark. The list is not random: actives were taken first. Their share in the collection is about 9.9%. Unless noted, calls come from the whole dose curve; as a rule, active = well fitted curve in the direction sought with a large enough effect; inconclusive = small, poorly fitted or top-dose-only effect, or another doubt; inactive = no such curve, though single readings can be large; an effect the other way counts as inactive or inconclusive. Unless noted, % is set by controls: 0 for no effect and ±100 for the full control effect; potency is the fitted concentration of half-maximal effect.

SMILES | Tau fibril ThT | Tau fluor cs | HPGD block | Tau FP inhib | ALDH1A1 block | JMJD2E inh
CC(C)C(c1nnnn1C1CCCCC1)N1CCc2ccccc2C1 (centres undefined) | -6% | 0% | -12% | -2% | 25µM* | -4%
COc1ccc(-c2ccc(SCC(=O)c3ccc(F)cc3)nn2)cc1OC | ? | -12% | nt | 0% | 16µM* | -15%
O=C(CSc1nnnn1-c1ccccc1)CSc1nnnn1-c1ccccc1 | -15% | ? | -16% | 4% | 3.2µM* | 7%
CCN(CC)CCCNC(=O)C(C)n1nc(C)n2c(cc3occc32)c1=O (centres undefined) | -1% | -1% | nt | 2% | nt | nt
COCCNc1ccc(N2C(=O)C3CCCCC3C2=O)cc1[N+](=O)[O-] (centres undefined) | 3% | -7% | nt | -7% | -3% | -4%
COc1ccc(N(C)S(=O)(=O)c2cccc(C(=O)N(C)Cc3ccc(C)o3)c2)cc1 | -10% | -10% | nt | 5% | 10µM* | -2%
COc1ccc2[nH]cc(CCn3ccc(O)c(C/C=C/c4ccccc4)c3=O)c2c1 | ? | 25µM*[quencher] | nt | ? | 14µM* | -22%
COc1ccc(C[C@@H]2CN3C(=NC[C@@H]3C)N2C[C@H](C)NC(=O)CCC2CCCCC2)cc1 | -16% | 4% | nt | 10% | 7.1µM* | 7%
CC(=O)c1ccc(NC(=O)COc2ccccc2-c2nc(-c3cccc(C)c3)no2)cc1 | -9% | -6% | nt | 9% | nt | nt
COc1ccccc1C(c1c(O)cc(C)n(Cc2ccco2)c1=O)N1CCCCC1 (centres undefined) | ? | -10% | nt | ? | nt | nt
Cc1ccc2cc3c(N)c(C(=O)N4CCOCC4)sc3nc2c1 | ? | -14% | nt | 4% | 5% | -5%
COc1ccc(CC(=O)Nc2ccccc2C(=O)N2CCOCC2)cc1 | 1% | 2% | 5% | -9% | -7% | 5%
Nn1c(Cc2cccc3ccccc23)nnc1SC1CCOC1=O (centres undefined) | -17% | -11% | -7% | -2% | -2% | 7%
CC1=C(C(=O)Nc2ccccc2)C2(CCCCC2)C(C#N)=C(SCC(N)=O)N1 | -12% | -17% | -12% | 0% | -8% | 9%
CCOc1ccc2[nH]c(=O)c(CN(Cc3ccco3)C(=O)c3cccc(F)c3)cc2c1 | ? | -10% | ? | -13% | ? | ?
C=CCNc1sc(C(=O)c2cccs2)c(N)c1C#N | -5% | -6% | -7% | 0% | ? | 4%
c1ccc(N2CCN(c3nc4cc5c(cc4s3)OCO5)CC2)cc1 | 2.5µM* | -18% | ? | -4% | 20µM* | -5%
Cn1c(NCc2c(O)ccc3ccccc23)nc2ccccc21 | ? | 18µM*[quencher] | ? | 9% | ? | ?
COc1cccc(CNC(=O)CN2C(=O)N(c3c(C)cccc3C)S(=O)(=O)c3ccccc32)c1OC | 7% | -16% | nt | -4% | nt | nt
CCC(=O)NC(c1cccs1)c1ccc2cccnc2c1O (centres undefined) | -9% | -10% | nt | -5% | -11% | 25µM*
